# Results reported in PubChem BioAssay (NCATS).
# Where “and” joins values, the source holds several entries; their conditions need not be identical. Identical values can stand only once. Inconclusive results are not listed. Calls of active or inactive are those of the source. Unless noted, calls follow the shape of the dose curve; as a rule, active = well fitted curve in the direction sought with a large enough effect; inconclusive = small, poorly fitted or top-dose-only effect, or another doubt; inactive = no such curve, though single readings can be large; an effect the other way counts as inactive or inconclusive.
# What was measured:
# [1] = Cell Viability - LYMP2-006 (AID 978);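 also: cells exposed to compound for 24 hours; % is scaled to controls: 0 for no effect and ±100 for the full control effect; nearly all actives have a fitted effect of over 60% in size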
# Procedure, shortened: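 Human lymphoblastoid cells (LYMP2-006), 2500/well in complete medium, were treated with compound for 24 hr at 37 C. Cellular ATP was read by CellTiter-Glo luminescence after 30 min, and AC50 values came from Hill-equation fits of concentration-response data.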
# [2] = Cell Viability - LYMP2-007 (AID 979);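 also: cells exposed to compound for 24 h before reading; 0% = DMSO only and the negative end = 92 µM tetraoctylammonium bromide; nearly all actives have a fitted effect of over 60% in size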
# Procedure, shortened: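 qHTS cytotoxicity: 2500 cells/well, 5 hr 37 C settle, compound 24 hr 37 C, CellTiter-Glo 30 min RT, luminescence. Decrease in ATP = toxicity. AC50 by standard Hill equation; tetraoctylammonium bromide positive control.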
# [3] = Cell Viability - LYMP2-008 (AID 980); also: % is scaled to controls: 0 for no effect and ±100 for the full control effect; nearly all actives have a fitted effect of over 60% in size
# Procedure, shortened: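 Luminescent ATP read-out (CellTiter-Glo, 30 min RT) after 24 hr compound exposure at 37 C of human lymphoblastoid cells in complete medium. Decrease in ATP taken as cytotoxicity; AC50 derived by standard Hill fit of qHTS concentration-response data.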
# [4] = Cell Viability - LYMP2-010 (AID 981);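 also: cells exposed to compound for 24 hours at 37 °C; % is scaled to controls: 0 for no effect and ±100 for the full control effect; nearly all actives have a fitted effect of over 55% in size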
# Procedure, shortened: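 qHTS cytotoxicity, 1536-well: 2500 cells/well, 5 hr settle, 24 hr compound at 37 C, CellTiter-Glo 30 min RT, luminescence read. Decrease in ATP = toxicity; AC50 via standard Hill equation. Positive control tetraoctylammonium bromide.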
# [5] = Cell Viability - LYMP2-012 (AID 982);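 also: cellular ATP by luciferase luminescence where a drop means cytotoxicity; cells exposed to compound for one day before reading; 0% = DMSO only and full loss = 92 µM tetraoctylammonium bromide; nearly all actives have a fitted effect of over 55% in size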
# [6] = Cell Viability - LYMP2-014 (AID 983);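 also: plate controls were DMSO only for no effect and 92 µM tetraoctylammonium bromide for full effect; nearly all actives have a fitted effect of over 50% in size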
# Procedure, shortened: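 2500 cells/well, 5 hr 37 C; cpd 24 hr 37 C, complete medium; CellTiter-Glo 30 min RT, luminescence; ATP loss = toxicity; AC50 via Hill eqn; tetraoctylammonium bromide positive control.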
# [7] = Cell Viability - LYMP2-016 (AID 984);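 also: cells exposed to compound for 24 hours at 37 °C; % is scaled to controls: 0 for no effect and ±100 for the full control effect; nearly all actives have a fitted effect of over 55% in size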
# Procedure, shortened: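 Human lymphoblastoid LYMP2-016 cells, 2500 per well, treated with compounds for 24 h at 37 C. Viability read as intracellular ATP by CellTiter-Glo luminescence after 30 min at room temperature; AC50 from Hill fits of concentration-response.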
# [8] = Cell Viability - LYMP2-018 (AID 985);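 also: plate controls were DMSO only for no effect and tetraoctylammonium bromide at 92 µM for full effect; nearly all actives have a fitted effect of over 50% in size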
# Procedure, shortened: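 2500 cells/well; 5 hr 37 C; cmpd 24 hr 37 C, complete medium; CellTiter-Glo 30 min RT; luminescence. Tetraoctylammonium bromide positive control. AC50 via Hill fit.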
# [9] = Cell Viability - LYMP2-020 (AID 986);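 also: plate controls were DMSO only for no effect and tetraoctylammonium bromide at 92 µM for full effect; nearly all actives have a fitted effect of over 55% in size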
# Procedure, shortened: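 qHTS, 2500 cells/well; 5 hr then 24 hr compound exposure, 37 C; CellTiter-Glo luminescence after 30 min RT; ATP decrease taken as cytotoxicity; AC50 via Hill equation; tetraoctylammonium bromide positive control.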
# [10] = Cell Viability - LYMP2-022 (AID 987)
# Procedure, shortened: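 Luminescent ATP read-out (CellTiter-Glo, 30 min, RT) after 24 hr, 37 C compound exposure of 2500 human lymphoblastoid cells/well in complete medium. Cytotoxicity taken as concentration-dependent ATP loss; AC50 from standard Hill equation.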
# [11] = Cell Viability - LYMP2-024 (AID 988);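 also: plate controls were DMSO only for no effect and 92 µM tetraoctylammonium bromide for full effect; nearly all actives have a fitted effect of over 60% in size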
# Procedure, shortened: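 ATP-based luminescence (CellTiter-Glo, 30 min RT) after 24 h compound exposure at 37 C of 2500 lymphoblastoid cells/well; decrease in ATP taken as cytotoxicity. qHTS concentration-response fitted to standard Hill equation for AC50.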
# [12] = Cell Viability - LYMP2-026 (AID 989); also: % is scaled to controls: 0 for no effect and ±100 for the full control effect; nearly all actives have a fitted effect of over 50% in size
# Procedure, shortened: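 qHTS cytotoxicity: 2500 cells/well, 5 hr 37 C, compound 24 hr 37 C, CellTiter-Glo 30 min RT, luminescence. Tetraoctylammonium bromide positive control. AC50 via standard Hill fit.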
# [13] = Cell Viability - LYMP1-002 - Assay at 24 hr (AID 993); also: % is scaled to controls: 0 for no effect and ±100 for the full control effect
# Procedure, shortened: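 CellTiter-Glo luminescence (intracellular ATP) after 24 h compound exposure, 37 C, in LYMP1-002 human lymphoblastoid cells; decreased ATP taken as cytotoxicity. AC50 from standard Hill fit of concentration-response curves.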
# [14] = Cell Viability - LYMP1-002 - Assay at 40 hr (AID 994)
# Procedure, shortened: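 qHTS cytotoxicity; 2500 cells/well, 5 hr 37 C settle, compound 40 hr 37 C. CellTiter-Glo, 30 min RT, luminescence (ATP). Concentration-response, Hill fit → AC50. Pos. ctrl tetraoctylammonium bromide.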
# [15] = molecular target: Alpha-galactosidase A (Homo sapiens) (UniProt P06280); experiment: Counterscreen for Glucocerebrosidase Inhibitors: qHTS Assay for Human alpha-Galactosidase at pH 4.5 (AID 992); also: 0% is about no effect
# Procedure, shortened: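 Steps: enzyme (2 nM final), then compound across 0.7 nM to 77 uM, then 80 uM fluorogenic galactopyranoside substrate; incubate 20 min at room temperature; quench at pH 10; measure fluorescence at 365/440 nm.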
# [16] = molecular target: alpha-glucosidase (Oryza sativa, rice) (UniProt Q653V4); experiment: Counterscreen for Glucocerebrosidase Inhibitors: qHTS Assay for Rice alpha-Glucosidase at pH 5.0 (AID 997);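 also: 0% = full activity with enzyme and -100% = basal without enzyme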
# Procedure, shortened: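 Endpoint fluorogenic assay at pH 5.0: compounds (0.7 nM to 77 uM) titrated against 4 nM rice enzyme and 400 uM 4-MU-alpha-glucoside for 20 min at room temperature; NaOH/glycine stop, read ex 365/em 440 nm, Hill-fitted AC50.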
# [17] = qHTS Assay for Lipid Storage Modulators (AID 1519; calls by dose curve; as to activity change, negative = inhibition: % is scaled to controls: 0 for no effect and ±100 for the full control effect); conditions: Drosophila S3 cells, BODIPY lipid droplet/cell ratio, laser cytometry, cells loaded with oleic acid
# Procedure, shortened: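 Cells seeded at 5,000 per well were treated with compounds over a concentration series and loaded with oleic acid (400 uM, as added). Lipid droplet fluorescence (488 nm excitation, 500-530 nm channel) was read by laser-scanning cytometry and normalized to 20 uM Triacsin C.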
# [18] = molecular target: DNA repair nuclease/redox regulator APEX1 (Homo sapiens) (UniProt P27695); experiment: qHTS Validation Assay for Inhibitors of the Human Apurinic/apyrimidinic Endonuclease 1 (APE1) (AID 1705;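 also: TAMRA fluorescence gain over two minutes as APE1 cuts a quenched THF abasic duplex; % is scaled to controls: 0 for no effect and ±100 for the full control effect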)
# Procedure, shortened: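 Fluorogenic double-stranded THF abasic-site substrate (5'-TAMRA/3'-BHQ-2), 50 nM final. Enzyme preincubated with compound 15 min at room temperature, then substrate added. Kinetic fluorescence (ex 525/em 598 nm) read three times at 60 s intervals; activity taken as third-minus-first read difference.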
# [19] = Counterscreen for APE1 Inhibitors: Fluorescent Dye Displacement Validation Assay (AID 1707);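 also: plate controls were ThO with dsDNA and no compound for no effect and ThO without dsDNA for full effect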
# Procedure, shortened: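 Reaction mixture of 250 nM Thiazole Orange and 50 nM double-stranded abasic-site DNA was dispensed, compounds were pin-transferred, and fluorescence was read at endpoint (480 nm ex, 540 nm em). Reduced fluorescence indicated dye displacement by DNA binding.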
# [20] = molecular target: Endonuclease 4 (Escherichia coli (strain K12)) (UniProt P0A6C1); experiment: Counterscreen for APE1 Inhibitors: qHTS Validation Assay for Inhibitors of Endonuclease IV (AID 1708); also: % is scaled to controls: 0 for no effect and ±100 for the full control effect
# Procedure, shortened: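 Measured as reaction progress, the fluorescence gain between first and third kinetic reads after adding 50 nM TAMRA/BHQ-2 THF duplex to 2 nM enzyme preincubated 15 min with compound; 2 mM MgCl2, pH 7.5.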
# [21] = measured here: cell count channel max response
# [22] = measured here: lipid channel max response
# Alpha-galactosidase A (Homo sapiens), sequence (P06280 whole entry, looked up): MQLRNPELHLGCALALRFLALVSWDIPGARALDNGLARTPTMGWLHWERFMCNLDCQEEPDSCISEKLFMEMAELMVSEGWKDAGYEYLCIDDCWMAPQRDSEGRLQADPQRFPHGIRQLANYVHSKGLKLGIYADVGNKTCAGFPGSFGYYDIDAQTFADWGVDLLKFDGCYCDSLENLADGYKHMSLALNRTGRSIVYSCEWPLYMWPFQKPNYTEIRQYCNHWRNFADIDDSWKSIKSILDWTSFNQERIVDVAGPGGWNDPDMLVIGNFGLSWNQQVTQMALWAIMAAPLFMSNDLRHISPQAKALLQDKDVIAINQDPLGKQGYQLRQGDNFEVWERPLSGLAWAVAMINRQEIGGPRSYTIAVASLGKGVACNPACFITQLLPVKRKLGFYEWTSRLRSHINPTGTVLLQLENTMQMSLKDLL
# DNA repair nuclease/redox regulator APEX1 (Homo sapiens), sequence (P27695 whole entry, looked up): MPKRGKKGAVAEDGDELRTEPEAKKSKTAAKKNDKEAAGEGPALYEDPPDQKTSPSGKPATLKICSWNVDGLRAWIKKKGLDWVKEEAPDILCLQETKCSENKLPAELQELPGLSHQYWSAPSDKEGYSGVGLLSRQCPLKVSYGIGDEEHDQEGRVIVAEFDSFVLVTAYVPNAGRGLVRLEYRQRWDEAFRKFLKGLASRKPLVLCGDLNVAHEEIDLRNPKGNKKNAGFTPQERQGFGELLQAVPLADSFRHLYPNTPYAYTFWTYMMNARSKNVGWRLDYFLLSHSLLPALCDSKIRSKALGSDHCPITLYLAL
smiles,measurement,setting,value
C=CCNC(N)=S,outcome,[1],inactive
same,outcome,[2],inactive
same,outcome,[3],inactive
same,outcome,[4],inactive
same,outcome,[5],inactive
same,outcome,[6],inactive
same,outcome,[7],inactive
same,outcome,[8],inactive
same,outcome,[9],inactive
same,outcome,[10],inactive
same,outcome,[11],inactive
same,outcome,[12],inactive
same,outcome,[13],inactive
same,outcome,[14],inactive
CN1C(C)(C)CCCC1(C)C,outcome,[15],inactive
same,outcome,[16],inactive
same,"activity change, negative = inhibition",[17]; at 25.7 µM (top of the series),0.627% (inactive)
same,"activity change, negative = inhibition",[17]; at 57.5 µM (top of the series),10.8% (inactive)
same,max response,[17]; [21],4.18% and 13.7%
same,max response,[17]; [22],5.5% and 25.7%
same,outcome,[18],inactive
same,outcome,[19],inactive
same,outcome,[20],inactive
Cn1c([N+](=O)[O-])cnc1COC(N)=O,"activity change, negative = inhibition",[17]; at 25.7 µM (top of the series),1.17% (inactive)
same,"activity change, negative = inhibition",[17]; at 57.5 µM (top of the series),7.17% (inactive)
same,max response,[17]; [21],-1.45% and 4.32%
same,max response,[17]; [22],-3% and 14.5%
CCN(CC)CCOC(=O)C(c1ccccc1)c1ccccc1,"activity change, negative = inhibition",[17]; at 25.7 µM (top of the series),-0.714% (inactive)
same,"activity change, negative = inhibition",[17]; at 57.5 µM (top of the series),-3.74% (inactive)
same,max response,[17]; [21],-10.9% and -9.85%
same,max response,[17]; [22],-13.6% and -9.37%
CC(=O)Nc1cccc(O)c1,outcome,[1],inactive
same,outcome,[2],inactive
same,outcome,[3],inactive
same,outcome,[4],inactive
same,outcome,[5],inactive
same,outcome,[6],inactive
same,outcome,[7],inactive
same,outcome,[8],inactive
same,outcome,[9],inactive
same,outcome,[10],inactive
same,outcome,[11],inactive
same,outcome,[12],inactive
same,outcome,[13],inactive
same,outcome,[14],inactive
same,"activity change, negative = inhibition",[17]; at 57.5 µM (top of the series),14.9% (inactive)
same,max response,[17]; [21],10%
same,max response,[17]; [22],23.8%
CC(=O)NS(=O)(=O)c1ccc(N)cc1,outcome,[1],inactive
same,outcome,[2],inactive
same,outcome,[3],inactive
same,outcome,[4],inactive
same,outcome,[5],inactive
same,outcome,[6],inactive
same,outcome,[7],inactive
same,outcome,[8],inactive
same,outcome,[9],inactive
same,outcome,[10],inactive
same,outcome,[11],inactive
same,outcome,[12],inactive
same,outcome,[13],inactive
same,outcome,[14],inactive
same,"activity change, negative = inhibition",[17]; at 25.7 µM (top of the series),-1.25% (inactive)
same,"activity change, negative = inhibition",[17]; at 57.5 µM (top of the series),7% (inactive)
same,max response,[17]; [21],0.487% and 9.27%
same,max response,[17]; [22],-1.3% and 19.7%
